Experiment [1] is described as follows: compound effects on lung adenocarcinoma cell viability – A549, calcein-AM fluorescence, 48 h, basal, profiling panel (AID 1162). As to conditions: higher = more signal.
The nature of experiment [2]: compound effects on differentiated 3T3-L1 adipocyte viability – cell-based, 3T3-L1 adipocytes, calcein-AM fluorescence, 48 h, basal, profiling panel (AID 1163). As to conditions: 3T3-L1 adipocytes viability, higher = more signal.
Experiment [3] is described as follows: compound effects on hepatocellular carcinoma cell viability – HepG2, calcein-AM fluorescence, 48 h, basal, profiling panel (AID 1164). The settings on record: higher = more signal.
A short description of experiment [4]: compound effects on multiple myeloma cell viability – MM1S, calcein-AM fluorescence, 48 h, basal, profiling panel (AID 1165).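 Also: viability of MM1S multiple myeloma cells under basal unstimulated conditions.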 The settings on record: higher = more signal.
The nature of experiment [5]: calcein-AM signal in unstimulated myeloma cells – cell-based, calcein-AM fluorescence, 48 h, PK04 Diversity Set, profiling panel (AID 1166).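 Also: cells grown under basal conditions without added stimulus.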 The settings on record: RPMI8226 myeloma viability, higher = more signal.
Experiment [6] is described as follows: JC-1 mitochondrial signal, unstimulated HepG2 cells – cell-based, JC-1 fluorescence, 24 h, 100 nL compound, profiling panel (AID 1167). As to conditions: HepG2 mitochondrial potential, higher = more signal.
The nature of experiment [7]: JC-1 mitochondrial signal, unstimulated adipocytes – cell-based, JC-1 fluorescence, 3T3-L1 adipocytes, 24 h, 100 nL compound, profiling panel (AID 1168). As to conditions: JC-1 mitochondrial fluorescence, higher = more signal, called active from +8 up or from −8 down.
A short description of experiment [8]: JC-1 mitochondrial signal, unstimulated myeloma cells – cell-based, JC-1 fluorescence, RPMI8226, 24 h, 100 nL compound, profiling panel (AID 1169). The settings on record: JC-1 mitochondrial potential fluorescence, higher = more signal.
Experiment [9] is described as follows: JC-1 mitochondrial signal, unstimulated MM1S myeloma – cell-based, JC-1 fluorescence, 24 h, 100 nL compound, profiling panel (AID 1170). The settings on record: MM1S mitochondrial potential, higher = more signal.
A short description of experiment [10]: resazurin metabolic signal in A549 cells – cell-based, resazurin fluorescence, 24 h, PK04 Diversity Set, profiling panel (AID 1171). The settings on record: A549 viability, higher = more signal, called active from +8 up or from −8 down. (Resazurin is reduced to fluorescent resorufin, in cell work by metabolically active cells.)

Structures are written as SMILES. Activity calls are given as the source filed them.
Also: test concentration not given here.

For the molecule `CCCCc1cn(C[C@H](Cc2ccccc2)NC(=O)N[C@H](CO)CCc2oc(C(C)=O)c(C(=O)OC)c2C(=O)OC)nn1`, the z-score is -0.601 in [1]; 0.813 in experiment [2]; 0.132 in experiment [3]; 0.787 in [4]; -1.22 in experiment [5]; 0.173 in experiment [6]. The z-score in [7] is 0.273 (inactive); in [8], 0.24; in [9], 1; in experiment [10] it was -0.571 (inactive).
`COc1ccc(C#Cc2ccc3c(c2)[C@]2(C(=O)N3)[C@H](c3ccccc3OCCO)N3[C@H](c4ccccc4)[C@H](c4ccccc4)OC(=O)[C@H]3[C@@H]2C(=O)O)cc1`: the z-score in [1] was 0.1; in [2], 0.143; in experiment [3] it was -2.53; in experiment [4] it was -3.32; in experiment [5], -4.18; in experiment [6], -3.62. The z-score in [7] was 2.54 (inactive); in experiment [8], -0.93; in [9] it was -1.9; in [10] it was 0.206 (inactive).
Turning to `C=C(COC)/C(=C/C[C@@H](OC(C)=O)c1ccc(CO)o1)c1cnc2ccccc2c1`, the z-score in experiment [1] is -0.11; in experiment [2] it was 0.523; in experiment [3] it was -0.856; in [4], 0.0139; in [5] it was -0.672; in experiment [6] it was -0.733. Besides, the z-score is -0.306 (inactive) in experiment [7], -0.33 in experiment [8], 1.33 in experiment [9] and -0.874 (inactive) in [10].
On to `C=CCNC(=O)[C@H]1[C@@H]2C(=O)O[C@@H](c3ccccc3)[C@@H](c3ccccc3)N2[C@@H](c2ccc(OCCO)cc2)[C@]12C(=O)Nc1ccc(C#CC3=CCCCC3)cc12`, for which the z-score was -1.03 in experiment [1]; 1.66 in [2]; -1.17 in [3]; -1.99 in [4]; -3.64 in experiment [5]; -1.43 in experiment [6]. The z-score in experiment [7] was 2.5 (inactive); in experiment [8], -1.13; in experiment [9], -1.32; in experiment [10], -0.829 (inactive).
For the molecule `COc1ccc([Si](C)(C)[C@H]2[C@H](CCn3cc([C@H](O)c4ccccc4)nn3)O[C@@]3(C(=O)N(Cc4cccc(N5CCOC5=O)c4)c4ccccc43)[C@@H]2C)cc1`, the z-score was 0.377 in experiment [1]; 0.283 in experiment [2]; 0.243 in experiment [3]; -1.32 in experiment [4]; -0.332 in [5]; -0.242 in [6]. The z-score in experiment [7] is -0.537 (inactive); in experiment [8], -0.463; in experiment [9], -0.637; in experiment [10], -1.06 (inactive).
On to `C=CC[C@]1(C(=O)N2CCCCC2)N=C(c2ccc(OCCCO)cc2)O[C@H]1c1ccccc1`, for which the z-score in experiment [1] was 0.396; in experiment [2], 0.0234; in experiment [3] it was -0.426; in experiment [4], -2.35; in experiment [5] it was -1.35; in [6] it was 0.53. The z-score in [7] was -0.0613 (inactive); in [8] it was -1.16; in experiment [9], 0.447; in experiment [10], 2.72 (inactive).
With `C=CCNC(=O)[C@H]1[C@@H]2C(=O)O[C@@H](c3ccccc3)[C@@H](c3ccccc3)N2[C@@H](c2ccc(OCCO)cc2)[C@]12C(=O)N(C(=O)OCCOC)c1ccccc12`, the z-score in experiment [1] is 0.111; in [2], 1.47; in experiment [3] it was -0.109; in [4] it was -0.472; in experiment [5] it was -2.66; in [6], 1.34. The z-score in experiment [7] was 0.131 (inactive); in experiment [8], -0.562; in experiment [9], 0.465; in experiment [10], -0.918 (inactive).
Take `CC(C)N1C(=O)[C@@]2(Cc3ccccc31)c1ccccc1C(=O)N(C1CCCCC1)[C@H]2c1ccc(CO)cc1`: the z-score in experiment [1] is -0.0998; in experiment [2], 0.0621; in experiment [3] it was -0.775; in [4], -0.546; in experiment [5], 0.0484; in experiment [6] it was 0.095. Moreover, the z-score was 0.327 (inactive) in experiment [7], 0.378 in [8], -1.79 in [9] and 2.32 (inactive) in [10].
As for `COc1ccc(CCN2C(=O)[C@@]3(Cc4ccccc42)c2ccccc2C(=O)N(Cc2ccccc2C(F)(F)F)[C@H]3c2ccc(CO)cc2)cc1`, the z-score in [1] was -0.306; in [2], 0.885; in [3], -0.863; in [4] it was 0.122; in experiment [5], -1.57; in experiment [6], -0.739. Moreover, the z-score was -0.753 (inactive) in experiment [7], 0.923 in experiment [8], -1.59 in experiment [9] and 0.639 (inactive) in [10].
Regarding `COc1ccc(C(=O)O[C@H]2CC[C@]3(C)C4=C(CCC3C2(C)C)[C@]2(C)CC[C@H]([C@H](C)CCCC(C)C)[C@@]2(C)CC4)cc1` (stereo not given in full), the z-score is 0.373 in experiment [1]; 0.586 in experiment [2]; 0.729 in [3]; 0.41 in experiment [4]; 0.784 in experiment [5]; 2.19 in experiment [6]. For the same molecule, the z-score is 0.375 (inactive) in [7], -0.0976 in experiment [8], -1.47 in experiment [9] and 0.936 (inactive) in [10].
On to `CCCC[C@H]1OB(O)C[C@H]2C1=C(COc1ccccc1)C[C@H]1C(=O)N(C)C(=O)[C@H]12`, for which the z-score was 0.498 in [1]; 0.0271 in [2]; 0.258 in [3]; -1.46 in experiment [4]; -0.185 in [5]; -1.29 in [6]. The z-score in experiment [7] was 0.468 (inactive); in experiment [8], 0.304; in experiment [9], 0.35; in experiment [10], -0.166 (inactive).
For the molecule `CN(C)CCCNC(=O)[C@@]1(C)c2ccccc2C(=O)N(Cc2cc(F)cc(C(F)(F)F)c2)[C@H]1c1ccc(CO)cc1`, the z-score in experiment [1] was 1.04; in experiment [2], -0.0121; in [3] it was -0.746; in experiment [4], -1.29; in experiment [5], -0.167; in [6], 0.845. Besides, the z-score in experiment [7] is 0.235 (inactive); in experiment [8], 0.521; in experiment [9] it was -0.496; in experiment [10], 0.896 (inactive).
As to `Cc1ccc(S[C@]2(C(=O)NCC(C)C)CC(=O)N(Cc3cc(C(F)(F)F)cc(C(F)(F)F)c3)[C@@H]2c2ccc(CO)cc2I)cc1`, the z-score in experiment [1] was -0.431; in experiment [2], 0.299; in experiment [3] it was -0.588; in [4], -3.16; in experiment [5] it was -2.29; in experiment [6], -0.523. Moreover, the z-score is -0.3 (inactive) in experiment [7], -0.39 in experiment [8], -1.01 in experiment [9] and -0.227 (inactive) in experiment [10].
Turning to `COC(=O)[C@@]1(Cc2ccccc2)[C@H]2c3cc(C(=O)N(C)C)n(CCSCCO)c3C[C@H]2CN1C(=O)c1ccccc1`, the z-score in [1] is 0.571; in [2], -0.0167; in [3], -0.0301; in experiment [4], -0.614; in [5], -0.933; in experiment [6], -1.37. Further, the z-score in experiment [7] is -0.728 (inactive); in experiment [8], 0.354; in [9], -0.229; in experiment [10], 0.0392 (inactive).
With `C[N+](C)(C)CCCC[C@@H]1NC(=O)[C@@H]2C[C@H](C(=O)NCCCCCN)[C@H](c3cccc(OCCO)c3)N2C1=O`, the z-score in experiment [1] was 1.53; in experiment [2] it was 0.698; in experiment [3], 1.45; in [4] it was 0.423; in experiment [5], 0.16; in experiment [6], 1.03. The z-score in experiment [7] was -0.117 (inactive); in experiment [8] it was 0.0947; in [9], -0.198; in [10] it was 0.0718 (inactive).
On to `C=C(COC)/C(=C/C[C@H](OC(=O)c1ccncc1)c1ccc(OCCO)cc1)c1cnc2ccccc2c1`, for which the z-score in experiment [1] is 1.54; in experiment [2], 0.317; in experiment [3], -0.303; in experiment [4] it was -1.98; in experiment [5], 0.0703; in experiment [6], -0.232. The z-score is -0.472 (inactive) in experiment [7], 0.147 in experiment [8], -0.799 in [9] and 0.67 (inactive) in [10].
